Measurements taken from the supplement of paper PMC12636033.
± gives the standard deviation of the averaged measurements. In all, about 33,000 sequences were measured (“E-score (rank enrichment, -0.5 to 0.5)”: median about -0.0043, highest 2% from about 0.24 on). The entries come from a sample that favours the highest values as a whole.

System: 2Sp-muMax20 (muMax20 with two 2,6-bis(methyl)pyridine Cys staples)
Assay: PBM 8-mer E-score (E-score (rank enrichment, -0.5 to 0.5)); higher = stronger preferential binding
Experimental: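 Protein binding microarray (universal PBM chip covering all 10-mers in fixed probe flanks) with chemically synthesized human Max(13-93) bHLH-LZ analogs (not full-length Max) bearing noncanonical residues (hArg, Tha, Aib, Nle at 65) and aromatic Cys staples. Read-out per 8-mer (and its reverse complement): E-score (rank-based enrichment, -0.5 to 0.5) and Z-score of median probe intensity.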

Row | Sequence | PBM 8-mer E-score
1 | AGCTACGC | 0.0669 ± 0.0082
2 | ATCAAGAC | -0.00991 ± 0.011
3 | GTATTTTA | 0.0916 ± 0.055
4 | CGGAGTTA | -0.187 ± 0.057
5 | GATAATGA | 0.00488 ± 0.095
6 | ATTATACG | 0.125 ± 0.014
7 | ACGTGAAC | 0.0294 ± 0.091
8 | CAAATCAA | 0.237 ± 0.0084
9 | CAAAGGGA | -0.103 ± 0.053
10 | ATACCATA | 0.249 ± 0.041
11 | AACCATTG | -0.145 ± 0.014
12 | CTAATATA | 0.1721 ± 0.00093
13 | TTAATTAA | 0.303 ± 0.081
14 | CATGCGCA | 0.109 ± 0.18
15 | ATGCATGC | 0.262 ± 0.048
16 | ACTCCGGA | 0.0232 ± 0.032
17 | CTATCTTC | 0.0745 ± 0.024
18 | CAGCCCCA | 0.196 ± 0.033
19 | AGCACGTA | 0.0888 ± 0.021
20 | ATCGAGAA | 0.0729 ± 0.041
21 | CAGATATA | 0.0905 ± 0.056
22 | ATATTATC | 0.0885 ± 0.023
23 | GTCCTTTA | -0.0713 ± 0.029
24 | GGCCCCAC | 0.0799 ± 0.062
25 | ACGACGCT | -0.0201 ± 0.033

Row | Sequence | PBM 8-mer E-score
26 | AAGTACTT | 0.109 ± 0.032
27 | CGACGTGA | 0.063 ± 0.051
28 | AAGCTTAC | 0.084 ± 0.0037
29 | ACGTGGAT | 0.2668 ± 0.0015
30 | TATCCATA | 0.15 ± 0.012
31 | CATGCGAC | 0.308 ± 0.019
32 | GAGCCGAA | -0.123 ± 0.12
33 | AGGCTCAC | -0.168 ± 0.071
34 | CATAATTA | 0.253 ± 0.034
35 | ACATGGGG | 0.246 ± 0.072
36 | TTACATAA | 0.259 ± 0.0094
37 | ATAGTATA | 0.11 ± 0.035
38 | AACGTCAT | 0.0419 ± 0.012
39 | TGTGCACA | 0.0196 ± 0.045
40 | TTATATAA | 0.282 ± 0.044
41 | ATCTACTA | 0.263 ± 0.086
42 | CGTGACTA | 0.0126 ± 0.018
43 | CTTTACGA | -0.0477 ± 0.0036
44 | CGTATCTA | 0.000215 ± 0.053
45 | CTCACGTC | -0.00269 ± 0.06
46 | AACGCGCA | 0.0173 ± 0.051
47 | AATTAATT | 0.242 ± 0.031
48 | ACCCACGA | -0.0222 ± 0.03
49 | AAATGGCA | 0.155 ± 0.028
50 | ACCTTCAG | 0.0376 ± 0.011

Row | Sequence | PBM 8-mer E-score
51 | TAGCCCCA | 0.324 ± 0.022
52 | AAAAAGCT | 0.282 ± 0.011
53 | GTCAAATA | 0.163 ± 0.093
54 | GGTCTCAC | 0.0156 ± 0.0022
55 | ACATCATA | 0.244 ± 0.064
56 | AAATTATA | 0.301 ± 0.063
57 | AATCTAAA | 0.0534 ± 0.04
58 | ACGCTACA | 0.161 ± 0.04
59 | CCCGTGAG | -0.225 ± 0.016
60 | ACCTCCCC | 0.0632 ± 0.019
61 | ATAATTAT | 0.274 ± 0.062
62 | ATTAATTG | 0.157 ± 0.057
63 | AAGGCCTA | 0.00342 ± 0.048
64 | CGCGCTGA | 0.00249 ± 0.09
65 | ATGATAGG | 0.00318 ± 0.11
66 | CAGGGGGA | 0.00992 ± 0.059
67 | AAAATGCT | 0.263 ± 0.0092
68 | AGCATGCG | 0.275 ± 0.0033
69 | ATCTGACA | -0.0699 ± 0.061
70 | GCTGCTGA | -0.206 ± 0.048
71 | ATACTAGA | 0.26 ± 0.055
72 | ATTAAATA | 0.0773 ± 0.0041
73 | CCAAGGTA | -0.122 ± 0.08
74 | AATGCATA | 0.16 ± 0.074
75 | ACTGTGGC | -0.025 ± 0.13

Row | Sequence | PBM 8-mer E-score
76 | AACGAGCC | -0.0314 ± 0.029
77 | GCTAGCTA | -0.00454 ± 0.02
78 | GATTAAGA | -0.00249 ± 0.0063
79 | AACGCCTT | -0.0913 ± 0.021
80 | CGCCCATA | 0.0508 ± 0.075
81 | GCCCGCCA | -0.0439 ± 0.026
82 | CTCACCAC | 0.0921 ± 0.082
83 | ATAACATC | 0.236 ± 0.034
84 | TCATAGCA | 0.159 ± 0.02
85 | CCATTGTC | -0.0232 ± 0.0014
86 | ATGGCATC | 0.193 ± 0.081
87 | ATCCTCGG | -0.136 ± 0.022
88 | AATGAAGC | 0.0104 ± 0.028
89 | GGCCCATA | -0.0969 ± 0.099
90 | ACAAGAGA | -0.031 ± 0.039
91 | ACAAGTGT | -0.0219 ± 0.043
92 | CAAGATAA | 0.276 ± 0.014
93 | AAGCCATT | -0.0452 ± 0.016
94 | ACCTTGAT | 0.0217 ± 0.046
95 | CATTGTCA | -0.0464 ± 0.016
96 | CATGTGGC | 0.173 ± 0.13
97 | CCCCGATC | -0.166 ± 0.013
98 | ACACGCGC | 0.118 ± 0.046
99 | CATGCGAG | 0.165 ± 0.062
100 | AAATACTA | 0.183 ± 0.026

Row | Sequence | PBM 8-mer E-score
101 | GCAACGGA | 0.0572 ± 0.11
102 | AATGCTGT | -0.0251 ± 0.073
103 | AGCGTTAA | 0.0977 ± 0.058
104 | CCAATAAA | 0.211 ± 0.035
105 | TTATTAAA | 0.166 ± 0.054
106 | GCGAGGGA | 0.0348 ± 0.068
107 | CCATCGAA | -0.00649 ± 0.052
108 | GTGTGGCA | 0.0191 ± 0.059
109 | TATATACA | 0.11 ± 0.072
110 | GACTTGTA | 0.124 ± 0.17
111 | ATCGTAAA | 0.159 ± 0.07
112 | AAATATAT | 0.3135 ± 0.00093
113 | GTAACACA | 0.183 ± 0.032
114 | CAAATGCA | 0.064 ± 0.011
115 | CAACCCCA | 0.264 ± 0.035
116 | CCCAACAA | 0.177 ± 0.0058
117 | GCGCCCCA | 0.135 ± 0.0094
118 | CATTCACG | 0.0213 ± 0.074
119 | CATATAGA | 0.182 ± 0.038
120 | AATATTTC | 0.0962 ± 0.04
121 | ATCACGGA | -0.0223 ± 0.047
122 | ACTCGCTG | -0.155 ± 0.038
123 | CCACTGAA | -0.0273 ± 0.065
124 | ACCACATA | 0.0521 ± 0.076
125 | TAGTCAAA | 0.27 ± 0.033

Row | Sequence | PBM 8-mer E-score
126 | AGGAGAGA | -0.134 ± 0.081
127 | ATCATGTA | 0.113 ± 0.059
128 | GCAATTGC | 0.242 ± 0.013
129 | CCATAATA | 0.161 ± 0.054
130 | GGCAGTAC | 0.105 ± 0.086
131 | GGGGTGAC | 0.0455 ± 0.096
132 | CCTATTCG | -0.105 ± 0.0044
133 | CGCGTGTC | 0.139 ± 0.067
134 | CGCCCCAG | 0.0339 ± 0.02
135 | CTGGCAAG | -0.0269 ± 0.07
136 | CCCAACAC | 0.00365 ± 0.023
137 | CCCACCCG | 0.29 ± 0.03
138 | CATTCGCA | 0.0276 ± 0.0019
139 | AAAAATAG | 0.122 ± 0.058
140 | GTAATTTA | 0.0251 ± 0.0029
141 | CAATATGC | 0.128 ± 0.021
142 | AGGGCTCA | -0.0979 ± 0.031
143 | GGTAGCAA | 0.163 ± 0.004
144 | AGCATGCC | 0.0906 ± 0.028
145 | ATAAGGTA | 0.164 ± 0.031
146 | CAGAGGCC | -0.0446 ± 0.062
147 | CGGTTCGA | -0.0332 ± 0.043
148 | GTGTCATA | 0.248 ± 0.042
149 | ACCAGGTA | -0.11 ± 0.012
150 | ACATAGCA | 0.236 ± 0.05

Row | Sequence | PBM 8-mer E-score
151 | AGCACCAG | -0.0554 ± 0.022
152 | TATTATCA | 0.122 ± 0.025
153 | AAATTATC | 0.199 ± 0.084
154 | ACACACAA | 0.0759 ± 0.063
155 | TACAAAAA | 0.26 ± 0.052
156 | GCCCCTCA | 0.0361 ± 0.077
157 | ACATGTTC | 0.161 ± 0.04
158 | CAGGCATA | 0.0998 ± 0.023
159 | AATTGATC | 0.0176 ± 0.058
160 | TGGTATAA | 0.219 ± 0.019
161 | CAGCGATC | -0.158 ± 0.022
162 | CATTCTAA | 0.00098 ± 0.075
163 | ACAGACGG | -0.07 ± 0.089
164 | CCCACCCC | 0.332 ± 0.046
165 | GATATTAA | 0.118 ± 0.0066
166 | TAATACGA | -0.0384 ± 0.02
167 | CACGCGGA | 0.357 ± 0.015
168 | TCAGGTCA | -0.126 ± 0.038
169 | AACGGCCA | -0.0961 ± 0.022
170 | TCAGGGGA | 0.143 ± 0.019
171 | ACCCCACG | 0.0387 ± 0.033
172 | CCCACTTC | 0.00615 ± 0.027
